# Laboratory results reported in PubChem BioAssay (NCI).
# About 79,000 compounds went through this panel and 15% of them were active in at least one assay; those are over-represented in the sample as a whole. Values without a mark were called inactive. The source made the active and inactive calls. Rule as the data show it: active = growth inhibition above about 70%; inactive = the rest.
# Legend:
# [1] = NCI Yeast Anticancer Drug Screen. Data for the rad52 strain (AID 147);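 also: 0% = growth of vehicle-treated control cultures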; conditions: S. cerevisiae rad52 mutant growth inhibition, active compounds read high
# Summary of the method: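 Inhibition of yeast growth, referenced to vehicle controls, was the measured output for a strain with defective DNA damage repair.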
# [2] = NCI Yeast Anticancer Drug Screen. Data for the wt1 strain (AID 149);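 also: 0% = growth of vehicle-treated wt1 cultures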; conditions: S. cerevisiae wt1 strain (SPY 50644) growth inhibition, active compounds read high
# Summary of the method: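 The wt1 strain was treated with compounds, and growth was compared with vehicle-treated cultures to give inhibition.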
# [3] = NCI Yeast Anticancer Drug Screen. Data for the rad50EPP+ strain (AID 151);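 also: 0% = growth of vehicle-treated control cultures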; conditions: S. cerevisiae rad50 mutant strain, active compounds read high
# Summary of the method: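 Genetically defined yeast (rad50EPP+, DNA damage repair alteration) is grown with compound, and inhibition of growth is expressed relative to vehicle-treated controls.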
# [4] = NCI Yeast Anticancer Drug Screen. Data for the mgt1 strain (AID 153); conditions: S. cerevisiae mgt1 mutant growth inhibition, active compounds read high
# Summary of the method: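 In the mgt1 strain, test compounds were added and growth inhibition was determined relative to vehicle-treated controls.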
# [5] = NCI Yeast Anticancer Drug Screen. Data for the rad50 strain (AID 155);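 also: 0% = growth of vehicle-only cultures of the same strain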; conditions: S. cerevisiae rad50 strain growth inhibition, active compounds read high
# Summary of the method: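 Cells are treated with compound, grown, and their growth is then scored against vehicle-only cultures of the same repair-deficient yeast strain.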
# [6] = NCI Yeast Anticancer Drug Screen. Data for the mec2-1 strain (AID 157); conditions: S. cerevisiae mec2-1 strain, active compounds read high
# Summary of the method: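 Each compound was tested on mec2-1 yeast, a strain altered in DNA damage repair or cell cycle control. Growth inhibition is reported relative to vehicle.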
# [7] = NCI Yeast Anticancer Drug Screen. Data for the rad14 strain (AID 159);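 also: 0% = growth of vehicle-treated control cultures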; conditions: S. cerevisiae rad14 strain growth inhibition, active compounds read high
# Summary of the method: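 Readout: yeast growth inhibition, referenced to vehicle-only cultures. Strain bears a defined alteration in DNA damage repair.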
# [8] = NCI Yeast Anticancer Drug Screen. Data for the sgs1 mgt1 strain (AID 161);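 also: 0% = growth of cultures given vehicle only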; conditions: S. cerevisiae sgs1 mgt1 strain, active compounds read high
# Summary of the method: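 Read-out: growth inhibition vs vehicle controls. Cells: mutant yeast strain deficient in DNA damage repair.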
# [9] = NCI Yeast Anticancer Drug Screen. Data for the CLN2oe strain (AID 163);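 also: 0% = growth of vehicle-only control cultures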; conditions: S. cerevisiae CLN2oe strain, active compounds read high
# Summary of the method: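 First, the altered yeast strain was treated with each compound; second, its growth was measured; finally, inhibition was derived by comparison with vehicle controls.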
# [10] = NCI Yeast Anticancer Drug Screen. Data for the cln2 rad14 strain (AID 165);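 also: 0% = growth equal to vehicle treated cultures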; conditions: S. cerevisiae cln2 rad14 strain, active compounds read high
# Summary of the method: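 Test compounds were added to cln2 rad14 yeast cultures; inhibition of growth was then determined by comparison with vehicle treatment.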
# [11] = NCI Yeast Anticancer Drug Screen. Data for the bub3 strain (AID 167); conditions: S. cerevisiae bub3 mutant strain, active compounds read high
# Summary of the method: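 Part of a panel of yeast mutants defective in DNA damage repair or cell cycle regulation. Each strain is grown with compound, and inhibition is calculated relative to solvent-treated cultures.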
# [12] = NCI Yeast Anticancer Drug Screen. Data for the wt2 strain (AID 169);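 also: 0% = growth of vehicle-treated yeast cultures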; conditions: S. cerevisiae wt2 strain growth inhibition, active compounds read high
# Summary of the method: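 The panel's yeast strains carry defined changes in DNA repair or cell cycle genes. Each strain is grown with compound, and growth loss is scored relative to vehicle.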
# [13] = NCI Yeast Anticancer Drug Screen. Data for the mlh1 strain (AID 171);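 also: 0% = growth of vehicle-treated control cultures of the same strain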; conditions: S. cerevisiae mlh1 strain growth inhibition, active compounds read high
# Summary of the method: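 Inhibition values reflect reduced yeast growth in the presence of compound, referenced to vehicle controls, using a strain chosen for its alteration in DNA repair or cell cycle control.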
# [14] = NCI Yeast Anticancer Drug Screen. Data for the sgs1 strain (AID 173);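 also: 0% = growth of vehicle-only control cultures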; conditions: S. cerevisiae sgs1 mutant, active compounds read high
# Summary of the method: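 Vehicle-treated cultures served as reference for growth inhibition of a yeast strain altered in DNA damage repair or cell cycle control after compound exposure.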
# [15] = NCI Yeast Anticancer Drug Screen. Data for the mlh1 rad18 strain (AID 175); conditions: S. cerevisiae mlh1 rad18 strain growth inhibition, active compounds read high
# Summary of the method: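 Inhibition values reflect reduced growth of mutant yeast versus vehicle-treated controls following compound exposure; the mutations affect DNA damage repair.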
# [16] = NCI Yeast Anticancer Drug Screen. Data for the rad18 strain (AID 177); conditions: S. cerevisiae rad18 mutant growth inhibition, active compounds read high
# Summary of the method: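 Steps: expose repair-mutant yeast to compound; measure growth; express as inhibition relative to vehicle control.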
# [17] = at 5.0 µM (retest, dose inferred, filed as 0.5)
# [18] = at 50.0 µM (retest, dose inferred, filed as 5.0)
compound,measurement,setting,value
CC(CN(C)C)C(=O)/C=C/c1ccc(Cl)c(Cl)c1 (stereo not drawn),growth inhibition,[1]; at 1.2 µM,7%
same,growth inhibition,[1]; at 3.7 µM,15%
same,growth inhibition,[1]; at 11.0 µM,29%
same,growth inhibition,[1]; at 33.0 µM,73% (active)
same,growth inhibition,[1]; at 100.0 µM,95% (active)
same,growth inhibition,[2]; at 1.2 µM,4%
same,growth inhibition,[2]; at 3.7 µM,6%
same,growth inhibition,[2]; at 11.0 µM,9%
same,growth inhibition,[2]; at 33.0 µM,24%
same,growth inhibition,[2]; at 100.0 µM,85% (active)
same,growth inhibition,[3]; at 1.2 µM,2%
same,growth inhibition,[3]; at 3.7 µM,10%
same,growth inhibition,[3]; at 11.0 µM,27%
same,growth inhibition,[3]; at 33.0 µM,61%
same,growth inhibition,[3]; at 100.0 µM,89% (active)
same,growth inhibition,[4]; at 1.2 µM,4%
same,growth inhibition,[4]; at 3.7 µM,3%
same,growth inhibition,[4]; at 11.0 µM,13%
same,growth inhibition,[4]; at 33.0 µM,83% (active)
same,growth inhibition,[4]; at 100.0 µM,98% (active)
same,growth inhibition,[5]; at 1.2 µM,0%
same,growth inhibition,[5]; at 3.7 µM,-3%
same,growth inhibition,[5]; [17],-9%
same,growth inhibition,[5]; at 11.0 µM,20%
same,growth inhibition,[5]; at 33.0 µM,66%
same,growth inhibition,[5]; [18],3%
same,growth inhibition,[5]; at 50.0 µM,99.2% (active)
same,growth inhibition,[5]; at 100.0 µM,95% (active)
same,growth inhibition,[6]; at 1.2 µM,4%
same,growth inhibition,[6]; at 3.7 µM,5%
same,growth inhibition,[6]; [17],4%
same,growth inhibition,[6]; at 11.0 µM,14%
same,growth inhibition,[6]; at 33.0 µM,48%
same,growth inhibition,[6]; [18],-10%
same,growth inhibition,[6]; at 50.0 µM,99.4% (active)
same,growth inhibition,[6]; at 100.0 µM,97% (active)
same,growth inhibition,[7]; at 1.2 µM,6%
same,growth inhibition,[7]; at 3.7 µM,9%
same,growth inhibition,[7]; at 11.0 µM,22%
same,growth inhibition,[7]; at 33.0 µM,50%
same,growth inhibition,[7]; at 100.0 µM,96% (active)
same,growth inhibition,[8]; [17],-4%
same,growth inhibition,[8]; [18],8%
same,growth inhibition,[8]; at 50.0 µM,99.6% (active)
same,growth inhibition,[9]; at 1.2 µM,3%
same,growth inhibition,[9]; at 3.7 µM,5%
same,growth inhibition,[9]; at 11.0 µM,10%
same,growth inhibition,[9]; at 33.0 µM,29%
same,growth inhibition,[9]; at 100.0 µM,74% (active)
same,growth inhibition,[10]; [17],-3%
same,growth inhibition,[10]; [18],-7%
same,growth inhibition,[10]; at 50.0 µM,97% (active)
same,growth inhibition,[11]; at 1.2 µM,3%
same,growth inhibition,[11]; at 3.7 µM,5%
same,growth inhibition,[11]; [17],-16%
same,growth inhibition,[11]; at 11.0 µM,16%
same,growth inhibition,[11]; at 33.0 µM,69%
same,growth inhibition,[11]; [18],82% (active)
same,growth inhibition,[11]; at 50.0 µM,99.2% (active)
same,growth inhibition,[11]; at 100.0 µM,97% (active)
same,growth inhibition,[12]; at 1.2 µM,2%
same,growth inhibition,[12]; at 3.7 µM,6%
same,growth inhibition,[12]; at 11.0 µM,14%
same,growth inhibition,[12]; at 33.0 µM,70% (active)
same,growth inhibition,[12]; at 100.0 µM,98% (active)
same,growth inhibition,[13]; at 1.2 µM,4%
same,growth inhibition,[13]; at 3.7 µM,6%
same,growth inhibition,[13]; at 11.0 µM,15%
same,growth inhibition,[13]; at 33.0 µM,74% (active)
same,growth inhibition,[13]; at 100.0 µM,98% (active)
same,growth inhibition,[14]; at 1.2 µM,4%
same,growth inhibition,[14]; at 3.7 µM,9%
same,growth inhibition,[14]; at 11.0 µM,25%
same,growth inhibition,[14]; at 33.0 µM,84% (active)
same,growth inhibition,[14]; at 100.0 µM,98% (active)
same,growth inhibition,[15]; [17],-7%
same,growth inhibition,[15]; [18],-21%
same,growth inhibition,[15]; at 50.0 µM,99.2% (active)
same,growth inhibition,[16]; at 1.2 µM,5%
same,growth inhibition,[16]; at 3.7 µM,15%
same,growth inhibition,[16]; at 11.0 µM,40%
same,growth inhibition,[16]; at 33.0 µM,84% (active)
same,growth inhibition,[16]; at 100.0 µM,97% (active)
CCC1(O)C(=O)OCc2c1cc1n(c2=O)Cc2cc3c(N)cccc3nc2-1 (stereo not drawn),growth inhibition,[1]; at 1.2 µM,-21%
same,growth inhibition,[1]; at 3.7 µM,31%
same,growth inhibition,[1]; at 11.0 µM,53%
same,growth inhibition,[1]; at 33.0 µM,57%
same,growth inhibition,[1]; at 100.0 µM,54%
same,growth inhibition,[2]; at 1.2 µM,-22%
same,growth inhibition,[2]; at 3.7 µM,-14%
same,growth inhibition,[2]; at 11.0 µM,-26%
same,growth inhibition,[2]; at 33.0 µM,-24%
same,growth inhibition,[2]; at 100.0 µM,-16%
same,growth inhibition,[3]; at 1.2 µM,-12%
same,growth inhibition,[3]; at 3.7 µM,7%
same,growth inhibition,[3]; at 11.0 µM,-8%
same,growth inhibition,[3]; at 33.0 µM,10%
same,growth inhibition,[3]; at 100.0 µM,-8%
same,growth inhibition,[4]; at 1.2 µM,-12%
same,growth inhibition,[4]; at 3.7 µM,-15%
same,growth inhibition,[4]; at 11.0 µM,3%
same,growth inhibition,[4]; at 33.0 µM,-5%
same,growth inhibition,[4]; at 100.0 µM,-31%
same,growth inhibition,[5]; at 1.2 µM,11%
same,growth inhibition,[5]; at 3.7 µM,38%
same,growth inhibition,[5]; [17],58%
same,growth inhibition,[5]; at 11.0 µM,64%
same,growth inhibition,[5]; at 33.0 µM,68%
same,growth inhibition,[5]; [18],79% (active)
same,growth inhibition,[5]; at 50.0 µM,56.5%
same,growth inhibition,[5]; at 100.0 µM,60%
same,growth inhibition,[6]; at 1.2 µM,-22%
same,growth inhibition,[6]; at 3.7 µM,-5%
